The values below come from PubChem BioAssay (NCI).

This is part of a sample that, as a whole, favours compounds with a hit. Of some 83,000 tested, about 20% had one in any assay.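 Step 1: grow cells in 96-well plates. Step 2: add test compound at a single concentration. Step 3: incubate 48 h. Step 4: record percent growth.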 The source made the active and inactive calls.

The experiment relates to HCT-15 colon. The experiment in a line: NCI-60 one-dose screen, 48 h (100 = growth as untreated, 0 = no growth, -100 = all killed). The conditions noted are these: 10 µM unless noted. The protocol:
Growth inhibition of the HCT-15 human tumor cell line is measured as a screen for anti-cancer activity. Cells are grown in 96 well plates and exposed to the test compound for 48 hours. Compounds are tested at a single concentration, which is 10^-5 M for most compounds. The reported endpoint is percent growth (GI% or GIPRCNT), where numbers from 0 - 100% represent growth inhibition, and numbers from -100% - 0 represent cell death. For example, a value of 40 represents 60% growth inhibition. A value of 0 means no net growth occurred over the course of the experiment. A value of -40 indicates 40% of cells at the beginning of the experiment died by the end of the experiment. A value of -100 means all cells are dead at the end of the experiment.
NCI-60 Human Tumor Cell Lines Screen was performed using the standard one-dose NCI protocol, which is described in more detail at https://dtp.cancer.gov/discovery_development/nci-60/default.htm.
Compounds with GIPRCNT values below 10 were considered active. Activity score was based on GIPRCNT using the following formula: […]
Score is 0 for GIPRCNT values of 100 or above, 50 for GIPRCNT values of 0, and 100 for GIPRCNT values of -100.
In the case of `O=C1c2c(c3c4cc(Br)ccc4[nH]c3c3ccc4ccccc4c23)C(=O)N1O`, the growth is 85.4% (inactive). The figure for `O=C1C2CC3C(CC2C(=O)[N]1[Sn]([c]1ccccc1)([c]1ccccc1)[c]1ccccc1)C1(Cl)C(Cl)=C(Cl)C3(Cl)C1(Cl)Cl` (stereo not given) is -88% (active). As to `O=C(N/N=C/c1ccc(OC(F)F)c(OC2CCCC2)c1)c1cnn2c1NC(c1ccccc1)C2` (stereo not given), the growth was 51.1% (inactive). The figure for `CC(C)(C)[Si](C)(C)OC1[C@@H](CNC(=O)NC(=O)CCl)O[C@@H](n2cnc3c(N)ncnc32)[C@H]1O[Si](C)(C)C(C)(C)C` (stereo not given in full) is -72.8% (active).

With `c1ccc2cc(Cn3c(-c4ccc5ccccc5c4)[n+](Cc4ccc5ccccc5c4)c4ccccc43)ccc2c1`, the growth was -74.6% (active). With `COc1ccc(OC)c(/C=C2\Oc3cc(O)ccc3C2=O)c1`, the growth was 75% (inactive). `CCCCC(=O)N/N=C/c1cc(I)cc(I)c1O`: the growth was 15.6% (inactive). As to `COc1cccc(OC(=O)c2ccccc2)c1OC(=O)c1ccccc1`, the growth is 70.9% (inactive).

For the compound `CC(C)(C)[Si](C)(C)OC1[C@@H](COC(=O)NC(=O)CCl)O[C@@H](n2cnc3c(N)ncnc32)[C@H]1O[Si](C)(C)C(C)(C)C` (stereo not given in full), the growth is 11.8% (inactive). The value for `NC(=S)N/N=C1\c2ccccc2-c2c(F)c(F)c(F)c(F)c21` was 62.8% (inactive); that for `CCOc1ccc(/C=N\N2CCCCCC2)cc1OCC` was 62.1% (inactive); that for `Cc1nc2cc(Nc3nc(Cl)nc(Nc4ccc(F)cc4)n3)ccc2n1Cc1ccccc1` was 72.1% (inactive). With `Cl.Fc1c[c-]c(-c2ccccn2)c(F)c1.[Pt].c1ccc([PH+](CC[PH+](c2ccccc2)c2ccccc2)c2ccccc2)cc1`, the growth is -76.2% (active). The figure for `COc1cc2oc(-c3ccc(O)cc3)cc(=O)c2c(O)c1I` is 100% (inactive); for `Brc1ccc(Br)nn1` it is -100% (active); for `COC(=O)c1c2c(c(C)[n+]([O-])c1C)C(=O)C=C(NCc1ccc(Cl)cc1)C2=O` it is -54.8% (active). The figure for `OB(O)c1ccccc1` is 102% (inactive); for `COc1ccc(/C=N/OCC(O)CNCc2ccccc2)cc1OC1CCCC1` (stereo not given) it is 102% (inactive). The figure for `CC1(C)N=C(N)N=C(N)N1c1cccc(/C=C/C=C/c2cccc([N+](=O)[O-])c2)c1` is 88.7% (inactive); for `COc1cc(C(F)(F)F)ccc1-c1cc(-c2ccc(F)cc2)n[nH]1` it is 73.3% (inactive). Turning to `FCOC(C(F)(F)F)C(F)(F)F`, the growth was 103% (inactive). The value for `CCC(C)Oc1cc(/C=N/NC(=O)c2cnn3c2NC(c2ccccc2)C3)ccc1OC` (stereo not given) was 23.9% (inactive). As to `COC(=O)[C@@H]1CCCN1C(=O)[C@@H]1CCCN1C(=O)[C@@H](Cc1c[nH]c2ccccc12)NC(=S)Nc1cc(C(F)(F)F)cc(C(F)(F)F)c1`, the growth was 74.6% (inactive).

Turning to `COC(=O)CCC(=O)c1ccccc1`, the growth was 102% (inactive). The figure for `N#C/C(=C\c1ccc[nH]1)c1cc2ccccc2[nH]1` is 50.2% (inactive); for `C(=C\c1ccccc1)/CN1CCN(C(c2ccccc2)c2ccccc2)CC1` it is 80.9% (inactive).

With `O=C(NC1CC1)c1cc2n(n1)CC(c1ccccc1)N2` (stereo not given), the growth was 95.3% (inactive). The value for `O=[N+]([O-])c1cc2c(cc1Br)C1C(C3C2C(Cl)(Cl)C(Cl)=C(Cl)C3(Cl)Cl)C(Cl)(Cl)C(Cl)=C(Cl)C1(Cl)Cl` (stereo not given) was 103% (inactive); that for `CC1(C)N=C(N)N=C(N)N1c1cccc(OCCOc2cccc([N+](=O)[O-])c2)c1` was 89.5% (inactive). In the case of `CC1(C)CC(=O)C2=C(C1)Nc1cc3c(cc1C2c1ccc(F)cc1)OCO3` (stereo not given), the growth is 93.9% (inactive). The value for `O=c1oc2ccccc2cc1-c1csc(N/N=C/c2cc3ccccc3nc2Cl)n1` was 101% (inactive); that for `COc1ccc(-c2c(-c3cc4c(c(OC)c3OC)OCO4)noc2N)cc1` was 27% (inactive). In the case of `Cc1ccc(S(=O)(=O)c2ccc3[nH]c(=O)[nH]c(=O)c3c2)cc1`, the growth is 103% (inactive). The value for `COc1ccc(/C=C/C(=O)N2CCC(O)CC2)cc1OC1CCCC1` was 102% (inactive); that for `CC(C)NCC(O)COc1ccc(CCOCC2CC2)cc1` (stereo not given) was 107% (inactive); that for `Cn1c2ccccc2c2nn(C(=O)c3ccccc3)c(=O)nc21` was 101% (inactive). With `COCCOC1=C(Cl)C(=O)c2ccccc2C1=O`, the growth was 13% (inactive). Consider `COC(=O)c1cc(-c2ccc(C)cc2)n(C(=O)CSc2nc3sc(C(N)=O)c(C)c3c(=O)n2Cc2ccccc2)n1`, for which the growth was 98.1% (inactive). With `COc1cc(-c2nc3ccccc3o2)cc(CN2CCN(c3ccccc3)CC2)c1O`, the growth is 43.6% (inactive). On to `O=C1NC(=O)C(CSc2ccccc2)(c2ccccc2)N1` (stereo not given), for which the growth is 119% (inactive).
